Laboratory results reported in PubChem BioAssay AID463173 (ICCB-Longwood Screening Facility, Harvard Medical School, 2010).
Hit rate of the full screen: of about 52,000 compounds, about 4,300 (8.3%) were called active. The sample holds actives, similar compounds and a random draw of the others, so the mix is not that of the screen. A number with no mark means an inactive call. No stated cut-off is given here; in the data, active means survival mostly below about 52% (no sharp cut-off); inactive means mostly above about 56%.

The compounds below were run on DeltatarO mutant (assay: growth inhibition of S. aureus wild type versus tarO mutant, primary screen, teichoic acid synthesis inhibitors, RN4220, OD600 (AID 463173)). Conditions: OD600, 18 h, active compounds read low, screened at 18.75 µg/mL (by protocol).
CCCOc1ccc(C2c3c(-c4c(C)cc(C)cc4O)n[nH]c3C(=O)N2CCO)cc1 (stereo unspecified) gave a survival of 73%.
CCCCN(C)CCNC(=O)c1ccc2c(c1)NC(=O)CN2 was tested, and the survival was 71%.
In the case of Cc1oc2ncn(C)c(=O)c2c1C(=O)NCc1ccc(Cl)cc1, the survival is reported as 84%.
In the case of Cc1ccc(-n2ncc(C(=O)NCCN3CCc4ccccc4C3)c2C2CCN(C(=O)OC(C)(C)C)CC2)cc1C, the survival is reported as 99%.
In the case of COc1cc(C(=O)N2CCN(c3ccc(Nc4ccccc4)nn3)CC2)cc(OC)c1OC, the survival is reported as 80%.
Compound CCC(=O)N1CCc2cc(Br)cc(S(=O)(=O)NCc3cccc(OC)c3)c21 has a survival of 58%.
COc1ccc(C(CC(=O)Nc2cc(OC)c(OC)c(OC)c2)N2Cc3ccccc3C2=O)cc1 (stereo unspecified) gave a survival of 57%.
With CC(C)CN(CC(C)C)CC(O)Cn1cc(/C=C/C(=O)c2ccccc2)c2ccccc21 (stereo unspecified) the survival was 38% (active).
With CC1CCN(CC(=O)N2CCCc3c2c(=O)oc2ccc(OCc4ccccc4)cc32)CC1 the survival was 98%.
In the case of CC(C)(C)c1ccc(C(=O)Nc2ccccc2C(=O)OCc2cc(=O)n3ccsc3n2)cc1, the survival is reported as 73%.
Work on CC1(C)CC2(CC(C)(C)NC(=O)N2)NC(=O)N1 yielded a survival of 89%.
Cc1cc(C)nc(SCCC(=O)N(C)C)n1 showed a survival of 84%.
Compound COc1cccc(-c2noc(CCCC(=O)NCc3ccco3)n2)c1 has a survival of 109%.
In the case of CC(=O)Nc1ccc(S(=O)(=O)N2CCC(c3ccncc3)CC2)cc1, the survival is reported as -5% (active).
O=C(COc1ccccc1F)Nc1c(C(=O)Nc2cccc(F)c2)oc2ccccc12 showed a survival of 75%.
Compound CCc1ccccc1NC(=O)c1cc2nc(-c3ccc(Br)cc3)cc(C(F)(F)F)n2n1 has a survival of 84%.
CCOC(=O)Cn1nc(-c2ccccc2)c2cnc3ccc(OCC)cc3c21 gave a survival of 109%.
Cc1nn(-c2ccccc2)c2sc(C(=O)N3CCOCC3)cc12 showed a survival of 89%.
For O=C1CN(C(=O)COc2ccc(Cl)cc2)C(c2ccc(F)cc2)c2cc(Cl)ccc2N1 (stereo unspecified), the survival was 45%.
Work on CCN1CCC(N(Cc2ccc3c(c2)OCO3)C(=O)Nc2cccc(C)c2C)CC1 yielded a survival of 94%.
COc1ccc(NC(=O)C2CCCN(S(=O)(=O)c3cccs3)C2)cc1 (stereo unspecified) showed a survival of 96%.
With CC(=O)c1cccc(Nc2nc(-c3ccccc3Cl)nc3ccccc23)c1 the survival was 38% (active).
For Cc1ccc(S(=O)(=O)N(CC(=O)NCCc2ccc(Cl)cc2)c2ccccc2C)cc1, the survival was 49% (active).
CCN(Cc1ccccc1)S(=O)(=O)c1cc(Br)cc2c1N(C(=O)C1CC1)CC2 showed a survival of 58%.
Work on Cc1ccc2c(=O)cc(C(=O)Nc3sc4c(c3C(=O)NCC3CCCO3)CCCC4)oc2c1C (stereo unspecified) yielded a survival of 85%.
With Cc1coc2c(C)c3oc(=O)c(CCC(=O)N4CCCCC4)c(C)c3cc12 the survival was 44% (active).
